Compound activity from PubChem BioAssay.
CHX counter: affects cycloheximide protein synthesis inhibition readout, counter-screen. cell reporter, cycloheximide protein synthesis inhibition counterscreen. max response, %. 300,000 compounds, 12% hits. AID 2314; in the data active means max response mostly above about 13%, no sharp cut-off; inactive means mostly below about 14%; further: read at 38.3 µM for the half of the compounds with a filed dose
NS1 function inh: inhibitors of influenza NS1 protein function; AID 2326; 270,000 compounds, 0.4% hits; Potency, µM (top dose mostly 46.1 µM); calls by dose curve; further: actives are rising curves; nearly all actives have a fitted effect of over 50% in size
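Read-out: OD600 growth recovery of NS1-expressing budding yeast. Cells grown overnight at 30C in -URA glucose medium, washed, resuspended and diluted 1:100 in 2% galactose assay medium, pH 6.0. Same strain lacking NS1 served as positive control.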
FBPA Giardia inh: blocks Giardia fructose-bisphosphate aldolase activity | A8B2U2 | purified Giardia FBPA | Potency, µM (doses to about 59.6 µM), usual class: inhibitors | 290,000 compounds, 0.71% hits | AID 2451; further: nearly all actives have a fitted effect of over 55% in size
Target sequence (A8B2U2 whole entry, looked up): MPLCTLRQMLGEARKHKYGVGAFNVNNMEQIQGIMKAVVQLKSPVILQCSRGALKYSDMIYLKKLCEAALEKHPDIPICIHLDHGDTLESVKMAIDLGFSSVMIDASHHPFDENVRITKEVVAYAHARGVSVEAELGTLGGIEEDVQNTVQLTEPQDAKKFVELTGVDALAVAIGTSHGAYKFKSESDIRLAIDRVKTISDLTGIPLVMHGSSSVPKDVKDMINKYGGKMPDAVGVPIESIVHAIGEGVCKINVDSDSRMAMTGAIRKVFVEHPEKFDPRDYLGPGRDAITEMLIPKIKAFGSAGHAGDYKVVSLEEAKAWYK
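Giardia FBPA (40 nM reagent) was preincubated 10 min at RT with compound (up to 57.5 uM final), then substrate plus GAPDH/TPI/NAD/arsenate coupling system with diaphorase/resazurin was added; resorufin fluorescence (525/598 nm) was read after 20 min.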
Pf growth 96h: inhibits malaria parasite growth, 96 h; P. falciparum luciferase reporter growth, 96 h; 320,000 compounds, 6.9% hits; Potency, µM (top dose mostly 28.7 µM), usual class: inhibitors
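Two parasite generations (96 h, 37 C, 5% CO2) of compound exposure in infected erythrocytes (0.05% parasitemia, 2% hematocrit). Luciferase-reporter P. falciparum; decreased luminescence indicates inhibited growth, aimed at apicoplast-acting delayed death.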
Shiga toxin inh: Shiga toxin inhibition; Vero cells, Shiga toxin protein synthesis inhibition reporter; inhibition, % at 38.7 µM; 290,000 compounds, 9.2% hits; AID 2315; in the data active means inhibition mostly above about 28%, no sharp cut-off; inactive means mostly below about 43%
Pf growth 48h: inhibits P. falciparum growth in the first generation, 48 h; P. falciparum luciferase growth in erythrocytes, 48 h; Potency, µM (series often up to 28.7 µM), hits mostly inhibitors; 310,000 compounds, 5.9% hits
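Here the parasites carry a stable luciferase gene and grow inside erythrocytes in Albumax-based RPMI medium with compound for one erythrocytic cycle. Activity is scored as loss of luminescent signal.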
Numbers stand for hits; 0 = inactive; ? = inconclusive; - = not tested or not shown; [ ] = dose if it differs, or a comment. This is a sample that favours compounds with a hit; in the whole collection about 21% have one here. Unless noted, the call rests on the fitted dose curve; in most records, active means well fitted curve in the direction sought with a large enough effect; inconclusive means small, poorly fitted or top-dose-only effect, or another doubt; inactive means no such curve, though single readings can be large; an effect the other way counts as inactive or inconclusive.

SMILES	CHX counter	NS1 function inh	FBPA Giardia inh	Pf growth 96h	Shiga toxin inh	Pf growth 48h
O=C(COc1ccccc1)Nc1ccc(NC(=O)c2ccco2)cc1	0	-	0	0	0	0
CCCCCOc1ccc(C(=O)OC(C)C(=O)NCc2ccco2)cc1 (configuration not stated)	0	0	0	13µM	0	?
COc1ccc(C(=O)NCC2OCCc3ccccc32)cc1 (configuration not stated)	0	0	0	0	0	0
Cc1ccc(NC(=O)C(=O)NCC2CCCO2)cc1C (configuration not stated)	31	0	0	0	100	0
COc1cccc(NC(=O)/C=C/c2ccccc2[N+](=O)[O-])c1	61.0	0	0	?	74.2	0
CCN(C(=O)COC(=O)c1ccccc1NCCO)C1CCS(=O)(=O)C1 (configuration not stated)	-	-	-	0	-	0
Cc1oc(-c2ccccc2F)nc1CS(=O)(=O)CC(=O)NCCCN1CCc2ccccc2C1	0	0	0	8.28µM	0	?
COC(=O)N1CCC2(CC1)CN(C(=O)Nc1ccccc1)C2	-	-	0	-	-	-
CCCCSc1nnc2n(CCc3ccccc3)c(=O)c3c4c(sc3n12)COC(C)(C)C4	0	0	0	1.65µM	0	0
CCN(CC)C(=O)Cn1c(=O)n(-c2ccccc2)c(=O)c2c3c(sc21)CCC3	0	0	0	?	0	-
CC1=C(C(=O)OCc2ccccc2)C(c2cccc([N+](=O)[O-])c2)NC(=O)N1CCCCCC(=O)O (configuration not stated)	0	0	0	10µM	0	?
S[C@@H]1CCCN(Cc2ccccc2)C1	-	0	-	-	-	-
Cc1ccc(CN2CCC(Oc3cccc(C(=O)NCc4cccnc4)c3)CC2)o1	0	0	-	0	0	?
CCN1CCCC1CNC(=O)CS(=O)(=O)Cc1nc(-c2ccccc2C)oc1C (configuration not stated)	0	0	0	0	0	11.7µM
CCCn1c(C)nc2c(N(CCOC)CCOC)nc(C)nc21	-	-	0	-	-	-
Cc1cc(C)c(NC(=O)COC(=O)c2cc([N+](=O)[O-])ccc2N2CCOCC2)c(C)c1	0	0	-	0	0	0
Cc1cc2c(ncn2C)c(NS(=O)(=O)c2ccc(Cl)cc2)c1C	0	-	0	0	0	0
COC(=O)NNC(=O)/C=C/c1ccccc1	0	0	0	0	0	0
Cc1ccc(S(=O)(=O)Nc2cccc(-n3cnnn3)c2)cc1C	0	0	0	0	0	0
O=C(Nc1nc(-c2ccco2)cs1)c1ccccc1	32	0	0	0	0	-
Cc1ccc(-n2c(=O)cc(NCc3cccnc3)[nH]c2=O)cc1	0	0	0	1.9µM	0	0
COc1ccc(C2=NN(C(=S)Nc3ccccc3)C(c3ccccc3)C2)cc1 (configuration not stated)	0	0	0	0	0	15µM
CC(C)c1ccc(C2c3[nH]c4ccccc4c3C[C@H]3C(=O)N(c4ccccc4C(=O)N4CCC[C@H]4C(=O)O)C(=O)N23)cc1 (some centres not stated)	0	0	0	?	0	6.6µM
Cc1ccc(/C=C2\SC(=S)N(/N=C/c3cc([N+](=O)[O-])ccc3O)C2=O)o1	19.3	-	0	?	0	?
COc1ccccc1CNCC(=O)Nc1cc(S(=O)(=O)N2CCCCCC2)ccc1Cl	0	0	?	?	0	9.28µM
SMILES	CHX counter	NS1 function inh	FBPA Giardia inh	Pf growth 96h	Shiga toxin inh	Pf growth 48h
Cc1cnc(CNC(=O)c2ccc3oc(Cc4ccccc4)nc3c2)[nH]1	0	0	?	0	0	0
COc1ccc(N(C(=O)c2cccc([N+](=O)[O-])c2)S(=O)(=O)c2cccs2)cc1	0	0	0	0	0	0
COc1ccc(NC(=O)Cc2ccccc2)cn1	0	-	0	5.2µM	0	0
CC(C)CCOc1ccc(C(=O)NCCC(=O)N2CCOCC2)cc1	18.0	0	0	?	41.2	0
O=C(CN1CCC(C(=O)c2ccc(Cl)cc2)CC1)Nc1ccc2c(c1)OCCO2	16.9	0	0	0	0	0
COc1cccc(NC(=O)/C=C/c2ccc([N+](=O)[O-])cc2)c1	39.2	0	0	0	47.0	0
O=C(CCCn1cc([N+](=O)[O-])cn1)Nc1ccc2c(c1)OCO2	0	0	0	0	0	0
C=C1C(=O)O[C@H]2C1CC[C@@](C)(O)C13C=CC(C)(C21)C1(C3)C(=O)O[C@@H]2C3C(C)=CCC3[C@](C)(O)C[C@H](OC(C)=O)C21 (some centres not stated)	12	0	0	?	34	0
COc1ccccc1N(C(=O)c1ccco1)C(C(=O)NC1CCCC1)c1ccncc1 (configuration not stated)	0	0	0	0	0	?
CCOC(=O)c1c(-c2ccc(OC)cc2)oc2cc(Br)c(O)cc12	0	0	0	?	0	?
Cc1c([C@@H]2C[C@H]3CN(Cc4cccc(Cl)c4)C(=O)[C@]34CCCN24)cnn1C	0	0	0	?	0	?
Cc1ccc(C(=O)Nc2ccc3c(c2)OCCO3)cc1	0	0	0	0	47	0
O=C(CSc1ccccc1)N1CCc2ccccc21	31	0	0	-	93	0
Cc1c(Br)cnn1C(C)C(=O)N1CCN(c2ccccc2F)CC1 (configuration not stated)	-	-	-	0	-	?
CCCc1cc(C(=O)OCC(=O)N(CCC)c2c(N)n(Cc3ccccc3)c(=O)[nH]c2=O)sc1C	-	-	-	0	-	?
CCc1cccc(C)c1NC(=O)c1cc(-c2ccncc2)nc2ccccc12	-	-	-	9.3µM	-	10µM
CC1=NCCN1CCNC(=O)Nc1ccc(F)cc1	0	0	0	0.41µM	0	0
COc1ccc([C@@]2(O)c3c(ccc(CC=C(C)C)c3O)NC(=O)[C@@H]2OC)cc1	0	0	0	0	0	?
CC(=O)Nc1cccc(NC(=O)CSc2nnnn2-c2ccc3c(c2)OCO3)c1	0	0	0	0	0	0
Cc1cccc(NS(=O)(=O)c2cccc(C(=O)N3CCN(C/C=C/c4ccccc4)CC3)c2)c1	-	-	-	10.4µM	-	11.7µM
CCC[C@@H]1C[C@@H](C(=O)N[C@@H]([C@H]2O[C@H](SC)[C@H](O)[C@@H](O)[C@H]2O)[C@@H](C)O)N(C)C1	0	-	0	0.17µM	0	2.7µM
O=C(NC(=S)Nc1ccccn1)c1ccco1	47	0	?	0	58	0
CC1C(=O)N2CCCc3cc(S(=O)(=O)N4CCN(c5ccccc5F)CC4)cc1c32 (configuration not stated)	0	0	-	0	0	12µM
COc1cc(C(=O)NCCOc2ccc(F)cc2)c(Br)c(OC)c1OC	0	-	0	0	0	0[5.75 µM]
Cc1cc(C2CCCCC2)n(O)c(=O)c1	-	-	0	0.47µM	-	0.74µM
Cc1ccc(NC(=O)CSCCc2ccccn2)nc1	0	0	0	0	0	-
Cc1cc(C)c(C)c(S(=O)(=O)N2CCN(c3ncnc4ccccc34)CC2)c1C	-	-	-	?	-	12µM
CSCCC(NC(=O)c1cccc(C)c1)C(=O)OCN1C(=O)c2ccccc2C1=O (configuration not stated)	-	-	-	0	-	0
Cc1ccc(CNc2ccc(Cl)cc2[N+](=O)[O-])cc1	48	0	0	0	72	0
Cc1cccc(Nc2nc(-c3ccc4c(c3)OCCO4)cs2)c1	43.6	0	0	0	120.3	-
